Sampled rows, rich in hits. Any-hit rate of the full collection: about 0.28%.
mcGAS inh – inhibitors of mouse cGAS; Q8C6L5; recombinant cGAS, Kinase-Glo ATP depletion luminescence; inhibition, % at 12.5 µM; 0.15% of 160,000 active; AID 1259399;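 note: 0% = negative control wells and 100% = reference inhibitor with no enzyme activity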
Target sequence (Q8C6L5 whole entry, looked up): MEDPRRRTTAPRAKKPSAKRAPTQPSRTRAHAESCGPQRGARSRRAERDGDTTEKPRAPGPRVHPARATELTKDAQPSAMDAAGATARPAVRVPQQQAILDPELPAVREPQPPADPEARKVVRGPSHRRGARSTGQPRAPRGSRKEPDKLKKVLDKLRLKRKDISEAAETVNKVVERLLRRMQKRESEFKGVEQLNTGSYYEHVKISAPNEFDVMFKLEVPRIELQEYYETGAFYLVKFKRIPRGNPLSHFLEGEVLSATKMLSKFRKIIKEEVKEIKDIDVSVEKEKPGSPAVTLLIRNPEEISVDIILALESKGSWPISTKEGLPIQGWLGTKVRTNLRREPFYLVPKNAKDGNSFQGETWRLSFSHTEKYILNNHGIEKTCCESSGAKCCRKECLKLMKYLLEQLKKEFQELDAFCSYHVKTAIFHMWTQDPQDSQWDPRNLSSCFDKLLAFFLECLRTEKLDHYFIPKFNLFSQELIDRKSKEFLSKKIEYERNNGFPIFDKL
hcGAS inh – human cGAS inhibition | AID 1259398 | Q8N884 | recombinant h-cGAS, ATP depletion, Kinase-Glo luminescence | inhibition, % at 12.5 µM | 0.081% of 290,000 active;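 note: 0% = vehicle reaction and 100% = reaction without DNA for no activity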
NPYLR7 ag – activates Aedes aegypti NPYLR7 receptor. activation, % at 10 µM. AID 1259423. HEK293T NPYLR7/Galpha15, GCaMP6s calcium fluorescence. 0.15% of 270,000 active; in the data active = activation above about 40%;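 note: 0% = vehicle and 100% = reference agonist at the receptor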
Numbers without * were called inactive; · = no result shown. Cut-off read from the data, not from the text of the source, unless noted: active = inhibition above about 40%; inactive = the rest.

SMILES	mcGAS inh	hcGAS inh	NPYLR7 ag
CC(C)(C)c1nn(-c2ccc(F)cc2)c2c1C(c1ccsc1)SCC(=O)N2CC(=O)NC1CC1 (configuration not stated)	-8.2	-4.1	3.1
O=C1NC(=O)N(Cc2ccccc2)C(=O)C1=Cc1ccco1	·	-4.8	-6.4
CC(=O)O.CC(=O)O.[Cd]	·	73.6*	-9.2
Cc1cccc(-n2nc(C(C)(C)C)c3c2N(CC(=O)O)C(=O)CSC3c2ccc3c(c2)OCO3)c1C (configuration not stated)	-3.9	-0.8	3.1
Cc1cccc(N2C(=O)NC(=O)/C(=C/c3cn(C)c4ccccc34)C2=O)c1	1.2	0.4	52.9*
O=C1C=C2C(=CCOC2O)O1 (configuration not stated)	106.1*	88.2*	·
O=C1NC(=O)C2=Cc3ccc(O)cc3OC2(O)N1 (configuration not stated)	-2.5	-1.4	192.9*
Cc1ccccc1S(=O)(=O)N1CCN(CCOC(c2ccccc2)c2ccc(F)c(F)c2)CC1 (configuration not stated)	-7.4	-7.9	-3.6
O=C1NC(=O)N(Cc2ccccc2)C(=O)/C1=C\c1ccco1	43.8*	35.1	-5.4
C=CCOC(CN1CCN(C(=O)COc2ccc(Cl)cc2)CC1)c1cccc(N2CCCC2)c1 (configuration not stated)	-5.9	-4.2	-3.7
CNC(=O)Oc1c(Br)cc2sc(=O)oc2c1Br	98.4*	-3.8	5.3
O=C(c1cn(Cc2ccccc2C(F)(F)F)nn1)N1C[C@H]2C[C@@H](C1)c1cccc(=O)n1C2	·	-6.8	3.5
CN1CCNC(=O)C12CCN(C(=O)CCc1cccnc1)CC2	-16.6	-3.3	8.0
Cc1cc([N+](=O)[O-])ccc1NC(=O)c1cccn(Cc2cccc(C(F)(F)F)c2)c1=O	·	-6.1	14.5
CC(=O)N1CN(C(C)=O)CN(C(C)=O)C1	·	-1.4	-5.4
c1cc(C2CCCC2)sc1CN1CCNCC1	-5.3	-14.0	·
CC[C@@]1(O)C[C@H](O)c2c(cc3c(c2O)C(=O)c2c(O)ccc(O)c2C3=O)[C@H]1C(=O)OC	·	-6.0	-12.9
Cc1noc2ccc(CN3CCN4C(=O)CN(C)C(=O)C4C3)cc12 (configuration not stated)	·	-5.6	8.9
Cc1ccc(N2C(=O)NC(=O)/C(=C/c3cn(C)c4ccccc34)C2=O)cc1	-0.6	-2.8	2.2
CCNC(=O)[C@H]1O[C@@H](n2cnc3c(N)ncnc32)C(O)[C@H]1O (some centres not stated)	-2.7	-1.3	190.6*
Cc1ccc(C2CNCC2C(=O)N2CCN(c3ccccc3C)CC2)cc1 (configuration not stated)	·	-6.9	24.4
CC[C@@]1(O)C[C@H](O[C@H]2C[C@H](N(C)C)[C@H](O)[C@H](C)O2)c2c(cc3c(c2O)C(=O)c2c(O)cccc2C3=O)[C@H]1C(=O)OC	·	71.9*	34.3
N#Cc1c(O)c(Cl)c(Cl)c(C#N)c1Cl	54.8*	30.5	3.7
Cc1cc(C)cc(N2C(=O)NC(=O)/C(=C\c3ccco3)C2=O)c1	6.7	5.4	-7.9
N#CC(C#N)=Cc1ccc(-c2ccccc2)cc1	49.2*	-4.2	-2.5
CS(=O)(=O)c1ccc(S(=O)(=O)N2CCN(CCOC(c3ccccc3)c3ccc(F)c(F)c3)CC2)cc1 (configuration not stated)	-9.1	-8.2	26.0
O=C1C[C@H]2CC[C@@H](CN1)N2C1CCSCC1	-10.4	1.4	·
CN1C(=CP(=S)(C2CCCCC2)N2CCOCC2)C(C)(C)c2ccccc21 (configuration not stated)	·	-4.3	4.1
COCCCNC(=O)CN1C(=O)CSC(c2ccccc2F)c2c(C(C)(C)C)nn(C(C)(C)C)c21 (configuration not stated)	-3.0	1.2	11.6
O=C(NCC1CCCO1)C(C1CCCC1)N1CCN(C(=O)COc2ccc(Cl)cc2)CC1 (configuration not stated)	0.0	-3.9	-9.6

Screens as filed in PubChem BioAssay.
